# Measured values published in the supplement of paper PMC3334620.
# In all, about 33,000 sequences were measured (“E-score (-0.5 to 0.5)”: median about -0.04, highest 2% from about 0.36 on). This excerpt belongs to a sample that is enriched for the highest values.
# Target: T1, Hmlalpha2 (UniProt P0CY09)
# T1 sequence: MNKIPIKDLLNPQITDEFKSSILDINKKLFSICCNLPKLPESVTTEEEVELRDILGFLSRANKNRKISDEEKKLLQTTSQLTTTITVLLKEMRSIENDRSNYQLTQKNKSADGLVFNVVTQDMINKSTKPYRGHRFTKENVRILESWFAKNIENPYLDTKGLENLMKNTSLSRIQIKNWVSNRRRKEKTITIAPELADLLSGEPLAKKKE
# Experiment: PBM E-score (8-mer binding enrichment) (E-score (-0.5 to 0.5)); higher = stronger / more preferred TF binding
# Conditions: protein concentration: 200 nM; construct: GST-full length
# Description: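 Universal 'all 10-mer' protein binding microarrays (Agilent AMADID 015681) probed with GST-tagged S. cerevisiae TFs (full-length or DBD) made by in vitro transcription/translation (PURExpress), about 100-200 nM. Bound TF was detected with fluorescent anti-GST. Each ungapped 8-mer (which stands for itself and its reverse complement) is scored by the PBM enrichment score (E-score), a modified Wilcoxon-Mann-Whitney statistic from -0.5 to +0.5, computed with the Universal PBM Analysis Suite. Scale: above 0.35 generally sequence-specific binding.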
row,Sequence,PBM E-score
1,GGTTAAGA,0.148
2,ATTAAACA,0.322
3,CGTGCCTC,-0.119
4,AACATGAC,0.425
5,AACAACCG,0.156
6,CCGCGGCC,-0.192
7,TAAGCGAA,0.122
8,CGCCAGAG,-0.305
9,ACATGGGT,0.382
10,GCTGGGAC,-0.263
11,TGTATTAA,0.413
12,CCGTGTTA,0.44
13,ATGTAACA,0.454
14,CTACATCA,0.222
15,CCCTTAAC,-0.0469
16,CATACCTC,0.0518
17,GCGTAACA,0.29
18,TAGCGTAA,0.278
19,AAACAACT,0.0928
20,CAGCACCG,-0.189
21,ATAGTTCG,0.0279
22,CATAACAG,0.174
23,CATTAACG,0.277
24,CAGTTTGC,-0.118
25,GCTGCAGC,-0.305

row,Sequence,PBM E-score
1,CCATTAAG,-0.0773
2,GCTTGTAC,0.243
3,TGCACGAA,0.122
4,ACACGCAC,0.382
5,TAGACGCA,0.0971
6,AAAAAGAT,-0.00444
7,GATGTAGC,-0.0783
8,ACACAGCC,0.317
9,TAACACAA,0.43
10,AACATGGC,0.406
11,ATACTACA,0.32
12,AAACACAA,0.322
13,AGATTACA,0.411
14,GACTACAC,0.362
15,CGTGTAAC,0.443
16,ACATGAAG,0.338
17,AGATTACC,0.0994
18,AGGTTATA,0.0651
19,ACATGCGT,0.399
20,ACATACAC,0.404
21,ACGGCGAT,-0.0673
22,TACATATA,0.374
23,GGTATGCA,-0.0286
24,GGTGTTAA,0.361
25,GGAAACAC,0.119

row,Sequence,PBM E-score
1,ATACACAG,0.408
2,AGACGCCG,-0.154
3,ATCTACGC,0.368
4,ACGTTATC,0.145
5,CGCGCGTA,0.283
6,CGATTGCG,-0.0285
7,ATACACTC,0.185
8,ATGCGTAC,0.273
9,AAACCTCT,-0.08
10,CTTGTTCC,-0.0361
11,AATGTAAC,0.296
12,CTCAACAC,0.382
13,CAGCGACG,-0.0401
14,GTAACACA,0.324
15,ATGGCATA,-0.0529
16,GTATCCTA,0.0388
17,ACGATGTC,0.0103
18,AAGGGCCT,-0.136
19,AGGTTAAT,0.182
20,GAACATGA,0.31
21,GTAGACGA,0.17
22,AAAGGCTC,-0.223
23,ATACCTCA,-0.072
24,AAGACACG,0.373
25,CGAAGCGA,-0.131

row,Sequence,PBM E-score
1,TTAAACAA,0.274
2,CCGATTAC,0.216
3,ATGACGCC,-0.105
4,ACGGGACT,-0.101
5,ACGCAAAA,0.145
6,TCGTTTAA,0.293
7,GGATTACA,0.444
8,AGATTTGC,-0.0168
9,CTGACTCA,-0.179
10,GTTTACAA,0.425
11,ATCTACAA,0.307
12,AATGTGTA,0.371
13,TATCAACA,0.365
14,CTAACACC,0.153
15,ACATGTAT,0.454
16,CCGTAATC,-0.00299
17,TGTAATAA,0.45
18,CGTTAGGA,0.0405
19,CGGAGCTA,-0.0643
20,GGTAATAA,0.178
21,CCGGTTTA,0.0123
22,AATCCGTG,-0.129
23,AGCACGAA,0.167
24,GGGTTGGA,-0.133
25,CATGTATC,0.405

row,Sequence,PBM E-score
1,ACGCTACG,0.0651
2,CCAATACA,0.313
3,GCGGTGCA,-0.281
4,TCCTACCA,-0.318
5,GATTGTAA,0.247
6,CATTAACA,0.409
7,ACTACAGA,0.119
8,AGTAATAA,0.257
9,CAACATAC,0.303
10,ACATAGCA,0.392
11,CTACACTA,0.208
12,CACTACAA,0.268
13,CTAATTAC,0.362
14,GATCTTTA,0.131
15,CCGTTAAA,0.125
16,AGATTACT,0.141
17,TACACGGA,0.447
18,CTTCTGCA,-0.0586
19,AACGCAGG,0.0539
20,AAACGACA,0.235
21,AGTAGACG,0.0433
22,AAGGATCT,-0.17
23,CTTGTGTA,0.41
24,ACTCTCCC,-0.283
25,ATTATGTC,0.164

row,Sequence,PBM E-score
1,ATGTTGAG,0.33
2,AAACACAT,0.314
3,GCCGTGAA,-0.197
4,ACTACTTG,0.154
5,CATACCAA,0.141
6,AAGGCCAC,-0.186
7,AGATGTAA,0.382
8,GTGTTGTA,0.382
9,GTTACAGA,0.0217
10,CAGGCCCA,-0.135
11,TATTAATA,0.173
12,GATTTACC,0.18
13,CAGATACC,-0.251
14,ACACGGTC,0.397
15,CGTCCATA,0.0125
16,CAACATGG,0.403
17,ACCGACTG,-0.317
18,TAAACGGA,0.0215
19,AACAGGTT,0.11
20,AAGCATGC,0.117
21,ACAACACG,0.417
22,AATCATGG,0.0457
23,AATTTTAC,0.347
24,GAAGACAC,0.0337
25,ATAATACG,0.239

row,Sequence,PBM E-score
1,AACCATGC,-0.0458
2,CCATGGTA,0.00138
3,ACAGAGAG,-0.0914
4,TATACAAA,0.265
5,ACCGTGTC,0.264
6,CCCATTCG,-0.0725
7,CACATAAC,0.242
8,CACAAACG,0.241
9,TAACGGCA,-0.0141
10,GCCAGGAC,-0.269
11,GCTCTCCC,-0.266
12,AACATAAT,0.287
13,ACTGTAAT,0.251
14,CTTGTTAC,0.274
15,CGACATGA,0.319
16,GACTCTGC,-0.314
17,GCTGTTAA,0.262
18,AGACCTGC,-0.0816
19,ACACTGTA,0.116
20,ATGTCATG,0.388
21,CCTTGTTC,-0.0497
22,CCTGTTAA,0.288
